According to the supplement of paper PMC7765376:
Structures can show the parent of a compound that is named as a salt. In all, about 1,500 compounds were measured (“Excess HSA synergy score (sum over dose matrix of excess over highest single agent)”: median about 43, lowest 2% from about -900 on). The entries come from a sample that favours the lowest values as a whole.

Tested on: PEO-1
Experiment: Excess HSA synergy score (sum over dose matrix of excess over highest single agent) (score (summed % response)); higher = less synergy / more antagonism (negative = synergy)
Settings: 72 h, read-out: viability/apoptosis luminescence (CellTiter-Glo or Caspase3-Glo / not stated per table)
[1] = matrix design: 6x6, 5-fold dilutions (primary screen)
[2] = matrix design: 10x10, 9-step dilutions (confirmatory)

Row | SMILES | Excess HSA synergy score [1] | Excess HSA synergy score [2]
1 | c1ccc(CNc2nc(NCc3ccccc3)c3ccccc3n2)cc1 + CC[C@H](NC(=O)[C@H](C)NC)C(=O)N1C[C@@H](O)C[C@H]1Cc1c(-c2[nH]c3cc(F)ccc3c2C[C@@H]2C[C@H](O)CN2C(=O)[C@H](CC)NC(=O)[C@H](C)NC)[nH]c2cc(F)ccc12 [Birinapant] | -180 | –
2 | Cc1[nH]c(/C=C2\C(=O)Nc3ccc(S(=O)(=O)N(C)c4cccc(Cl)c4)cc32)c(C)c1C(=O)N1CCN(C)CC1 + CC[C@H](NC(=O)[C@H](C)NC)C(=O)N1C[C@@H](O)C[C@H]1Cc1c(-c2[nH]c3cc(F)ccc3c2C[C@@H]2C[C@H](O)CN2C(=O)[C@H](CC)NC(=O)[C@H](C)NC)[nH]c2cc(F)ccc12 [Birinapant] | -71.9 | –
3 | COc1ccc(OC)c(-c2nnc3ccc(-c4ccc(OC)c(O[C@@H]5CCOC5)c4)nn23)c1 + CC[C@H](NC(=O)[C@H](C)NC)C(=O)N1C[C@@H](O)C[C@H]1Cc1c(-c2[nH]c3cc(F)ccc3c2C[C@@H]2C[C@H](O)CN2C(=O)[C@H](CC)NC(=O)[C@H](C)NC)[nH]c2cc(F)ccc12 [Birinapant] | -150 | –
4 | COc1cc2c(Nc3ccc(Cl)c(Cl)c3F)ncnc2cc1OC[C@@H]1C[C@@H]2CN(C)C[C@@H]2C1 + CC[C@H](NC(=O)[C@H](C)NC)C(=O)N1C[C@@H](O)C[C@H]1Cc1c(-c2[nH]c3cc(F)ccc3c2C[C@@H]2C[C@H](O)CN2C(=O)[C@H](CC)NC(=O)[C@H](C)NC)[nH]c2cc(F)ccc12 [Birinapant] | -5.11 | –
5 | CCC(=O)N1CCN(c2ccc(-n3c(=O)ccc4cnc5ccc(-c6cnc7ccccc7c6)cc5c43)cc2C(F)(F)F)CC1 [Torin-1] + CC[C@H](NC(=O)[C@H](C)NC)C(=O)N1C[C@@H](O)C[C@H]1Cc1c(-c2[nH]c3cc(F)ccc3c2C[C@@H]2C[C@H](O)CN2C(=O)[C@H](CC)NC(=O)[C@H](C)NC)[nH]c2cc(F)ccc12 [Birinapant] | -195 | –
6 | Cn1cc(-c2ccc3nnc(Sc4ccc5ncccc5c4)n3n2)cn1 + CC[C@H](NC(=O)[C@H](C)NC)C(=O)N1C[C@@H](O)C[C@H]1Cc1c(-c2[nH]c3cc(F)ccc3c2C[C@@H]2C[C@H](O)CN2C(=O)[C@H](CC)NC(=O)[C@H](C)NC)[nH]c2cc(F)ccc12 [Birinapant] | 117 | –
7 | CN1CCCN(C(=O)c2cccc(-c3ccc(/C=C4/C(=O)Nc5ccc(Cl)cc54)o3)c2)CC1 + CC[C@H](NC(=O)[C@H](C)NC)C(=O)N1C[C@@H](O)C[C@H]1Cc1c(-c2[nH]c3cc(F)ccc3c2C[C@@H]2C[C@H](O)CN2C(=O)[C@H](CC)NC(=O)[C@H](C)NC)[nH]c2cc(F)ccc12 [Birinapant] | 92.9 | -1060
8 | CNc1nccc(-c2cccnc2Oc2cc(C(=O)Nc3cccc(C(F)(F)F)c3)ccc2C)n1 + CC[C@H](NC(=O)[C@H](C)NC)C(=O)N1C[C@@H](O)C[C@H]1Cc1c(-c2[nH]c3cc(F)ccc3c2C[C@@H]2C[C@H](O)CN2C(=O)[C@H](CC)NC(=O)[C@H](C)NC)[nH]c2cc(F)ccc12 [Birinapant] | 73.8 | –
9 | CCC(C)SSc1ncc[nH]1 (stereo unspecified) + CC[C@H](NC(=O)[C@H](C)NC)C(=O)N1C[C@@H](O)C[C@H]1Cc1c(-c2[nH]c3cc(F)ccc3c2C[C@@H]2C[C@H](O)CN2C(=O)[C@H](CC)NC(=O)[C@H](C)NC)[nH]c2cc(F)ccc12 [Birinapant] | 79.6 | –
10 | CO[C@@H]1[C@H](N(C)C(=O)c2ccccc2)C[C@H]2O[C@]1(C)n1c3ccccc3c3c4c(c5c6ccccc6n2c5c31)C(=O)NC4=O [Stauprimide] + CC[C@H](NC(=O)[C@H](C)NC)C(=O)N1C[C@@H](O)C[C@H]1Cc1c(-c2[nH]c3cc(F)ccc3c2C[C@@H]2C[C@H](O)CN2C(=O)[C@H](CC)NC(=O)[C@H](C)NC)[nH]c2cc(F)ccc12 [Birinapant] | 168 | –
11 | Cc1[nH]c(/C=C2\C(=O)Nc3ccc(S(=O)(=O)Cc4c(Cl)cccc4Cl)cc32)c(C)c1C(=O)N1CCC[C@@H]1CN1CCCC1 + CC[C@H](NC(=O)[C@H](C)NC)C(=O)N1C[C@@H](O)C[C@H]1Cc1c(-c2[nH]c3cc(F)ccc3c2C[C@@H]2C[C@H](O)CN2C(=O)[C@H](CC)NC(=O)[C@H](C)NC)[nH]c2cc(F)ccc12 [Birinapant] | -132 | –
12 | COc1cc(-c2nn([C@H]3CC[C@H](N4CCN(C(C)=O)CC4)CC3)c3ncnc(N)c23)ccc1NC(=O)c1cc2ccccc2n1C + CC[C@H](NC(=O)[C@H](C)NC)C(=O)N1C[C@@H](O)C[C@H]1Cc1c(-c2[nH]c3cc(F)ccc3c2C[C@@H]2C[C@H](O)CN2C(=O)[C@H](CC)NC(=O)[C@H](C)NC)[nH]c2cc(F)ccc12 [Birinapant] | 112 | –
13 | CCC1=C[C@@H]2CN(C1)Cc1c([nH]c3ccccc13)[C@@](C(=O)OC)(c1cc3c(cc1OC)N(C)[C@H]1[C@@](O)(C(=O)OC)[C@H](OC(C)=O)[C@]4(CC)C=CCN5CC[C@]31[C@@H]54)C2 [Vinorelbine] + CC[C@H](NC(=O)[C@H](C)NC)C(=O)N1C[C@@H](O)C[C@H]1Cc1c(-c2[nH]c3cc(F)ccc3c2C[C@@H]2C[C@H](O)CN2C(=O)[C@H](CC)NC(=O)[C@H](C)NC)[nH]c2cc(F)ccc12 [Birinapant] | 91.9 | –
14 | COc1cccc2c1C(=O)c1c(O)c3c(c(O)c1C2=O)C[C@@](O)(C(=O)CO)C[C@@H]3O[C@H]1C[C@H](N)[C@H](O[C@@H]2CCCCO2)[C@H](C)O1 [Pirarubicin] + CC[C@H](NC(=O)[C@H](C)NC)C(=O)N1C[C@@H](O)C[C@H]1Cc1c(-c2[nH]c3cc(F)ccc3c2C[C@@H]2C[C@H](O)CN2C(=O)[C@H](CC)NC(=O)[C@H](C)NC)[nH]c2cc(F)ccc12 [Birinapant] | -150 | –
15 | COc1cccc2c1C(=O)c1c(O)c3c(c(O)c1C2=O)C[C@@](O)(C(C)=O)C[C@@H]3O[C@H]1C[C@H](N)[C@H](O)[C@H](C)O1 [Daunorubicin] + CC[C@H](NC(=O)[C@H](C)NC)C(=O)N1C[C@@H](O)C[C@H]1Cc1c(-c2[nH]c3cc(F)ccc3c2C[C@@H]2C[C@H](O)CN2C(=O)[C@H](CC)NC(=O)[C@H](C)NC)[nH]c2cc(F)ccc12 [Birinapant] | -171 | –
16 | CCOC(=O)[C@@H](N)CCC(=O)N[C@@H](CSCc1ccccc1)C(=O)N[C@@H](C(=O)OCC)c1ccccc1 [Ezatiostat] + CC[C@H](NC(=O)[C@H](C)NC)C(=O)N1C[C@@H](O)C[C@H]1Cc1c(-c2[nH]c3cc(F)ccc3c2C[C@@H]2C[C@H](O)CN2C(=O)[C@H](CC)NC(=O)[C@H](C)NC)[nH]c2cc(F)ccc12 [Birinapant] | 49.2 | –
17 | CN1CCC(COc2cnc(-c3cccc(Cn4nc(-c5cccc(C#N)c5)ccc4=O)c3)nc2)CC1 + CC[C@H](NC(=O)[C@H](C)NC)C(=O)N1C[C@@H](O)C[C@H]1Cc1c(-c2[nH]c3cc(F)ccc3c2C[C@@H]2C[C@H](O)CN2C(=O)[C@H](CC)NC(=O)[C@H](C)NC)[nH]c2cc(F)ccc12 [Birinapant] | 19.6 | –
18 | CS(=O)(=O)Oc1ccc2c(NC(N)=O)c(C(=O)c3ccc(Cl)cc3Cl)oc2c1 [Lirimilast] + CC[C@H](NC(=O)[C@H](C)NC)C(=O)N1C[C@@H](O)C[C@H]1Cc1c(-c2[nH]c3cc(F)ccc3c2C[C@@H]2C[C@H](O)CN2C(=O)[C@H](CC)NC(=O)[C@H](C)NC)[nH]c2cc(F)ccc12 [Birinapant] | -20.9 | –
19 | NC(=O)c1cccc(-c2cccc(OC(=O)NC3CCCCC3)c2)c1 + CC[C@H](NC(=O)[C@H](C)NC)C(=O)N1C[C@@H](O)C[C@H]1Cc1c(-c2[nH]c3cc(F)ccc3c2C[C@@H]2C[C@H](O)CN2C(=O)[C@H](CC)NC(=O)[C@H](C)NC)[nH]c2cc(F)ccc12 [Birinapant] | 46.3 | –
20 | CC(=O)[C@]1(O)Cc2c(O)c3c(c(O)c2[C@@H](O[C@H]2C[C@H](N)[C@H](O)[C@H](C)O2)C1)C(=O)c1ccccc1C3=O [Idarubicin hydrochloride] + CC[C@H](NC(=O)[C@H](C)NC)C(=O)N1C[C@@H](O)C[C@H]1Cc1c(-c2[nH]c3cc(F)ccc3c2C[C@@H]2C[C@H](O)CN2C(=O)[C@H](CC)NC(=O)[C@H](C)NC)[nH]c2cc(F)ccc12 [Birinapant] | -126 | -1080
21 | Nc1cc(C(F)(F)F)c(-c2cc(N3CCOCC3)nc(N3CCOCC3)n2)cn1 + CC[C@H](NC(=O)[C@H](C)NC)C(=O)N1C[C@@H](O)C[C@H]1Cc1c(-c2[nH]c3cc(F)ccc3c2C[C@@H]2C[C@H](O)CN2C(=O)[C@H](CC)NC(=O)[C@H](C)NC)[nH]c2cc(F)ccc12 [Birinapant] | 242 | –
22 | Nc1ccc(-c2ccc3ncc4ccc(=O)n(-c5cccc(C(F)(F)F)c5)c4c3c2)cn1 [Torin-2] + CC[C@H](NC(=O)[C@H](C)NC)C(=O)N1C[C@@H](O)C[C@H]1Cc1c(-c2[nH]c3cc(F)ccc3c2C[C@@H]2C[C@H](O)CN2C(=O)[C@H](CC)NC(=O)[C@H](C)NC)[nH]c2cc(F)ccc12 [Birinapant] | -80.4 | -999
23 | COc1cc(OC)cc(-c2ccc3ncc4ccc(=O)n(-c5ccc(N6CCNCC6)c(C(F)(F)F)c5)c4c3c2)c1 + CC[C@H](NC(=O)[C@H](C)NC)C(=O)N1C[C@@H](O)C[C@H]1Cc1c(-c2[nH]c3cc(F)ccc3c2C[C@@H]2C[C@H](O)CN2C(=O)[C@H](CC)NC(=O)[C@H](C)NC)[nH]c2cc(F)ccc12 [Birinapant] | 160 | –
